Experimental data published in article PMC7826789 (International Journal of Molecular Sciences, 2021).

The molecules below were run on STK33. Settings: Compound Concentration (nM):1000.
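Also: KINOMEscan scanMAX binding as percent activity remaining versus control; lower means stronger binding.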

SMILES | Percent Control
COc1cc(C=NNc2ncnc3c2cnn3-c2ccccc2)ccc1O [GW513184X] | 100%
CCS(=O)(=O)c1ccc(OC)c(Nc2ncc(-c3cccc(OC)c3)o2)c1 [GW580509X] | 100%
Cl.O=C(Nc1ccc(Oc2ccc3[nH]c(NC(=O)c4ccco4)nc3c2)cc1)Nc1cc(C(F)(F)F)ccc1F [GW683134A] | 9.8%
CN1CCN(C(=O)c2ccc(NC(=O)Nc3ccc(N(C)c4ccnc(Nc5ccc(CS(C)(=O)=O)cc5)n4)cc3)cc2)CC1.Cl [GW830263A] | 92%
COc1cc(N2CCN(C(C)C)CC2)ccc1Nc1nc(Nc2ccc(F)cc2C(=O)NC[C@@H](O)CO)c2cc[nH]c2n1 [GSK1392956A] | 1.5%
C[C@@H](Oc1cc(-n2cnc3ccc(OC4CCN(C)CC4)cc32)sc1C(N)=O)c1ccccc1Cl [GSK579289A] | 100%
COc1ccc2cc(-c3c(-c4ccncc4)nc(-c4ccc(S(C)(=O)=O)cc4C)n3C)ccc2c1 [SB-633825] | 89%
COC(=O)Nc1nc2ccc(Oc3ccc(NC(=O)Nc4cc(C(F)(F)F)ccc4F)cc3)cc2s1.Cl [GW693917A] | 44%
CN(C)CCNC(=O)Nc1ccc(N(C)c2ccnc(Nc3ccc(CS(C)(=O)=O)cc3)n2)cc1.Cl [GW830900A] | 85%
COc1cc(/C=N/Nc2ncnc3[nH]ncc23)ccc1O [GW578748X] | 95%
COc1cc2ncn(-c3cc(O[C@H](C)c4ccccc4Cl)c(C(N)=O)s3)c2cc1OC [GSK237701A] | 100%
CN(C)c1cc2c(Nc3ccc4c(cnn4Cc4ccccc4)c3)ncnc2cn1 [GW282974X] | 84%
Cl.O=S1CCN(Cc2ccc(-c3ccc4ncnc(Nc5ccc(OCc6ccccc6)c(F)c5)c4c3)o2)CC1 [GW576924A] | 84%
CCc1ccc(Oc2nccc(-c3c(-c4ccc(F)cc4)ncn3C3CCNCC3)n2)cc1 [SB-242719] | 92%
Nc1ncnc2occ(-c3ccc(NC(=O)Nc4cc(C(F)(F)F)ccc4F)cc3)c12 [GW770249X] | 11%
Cl.O=C(O[C@H]1CN[C@H](C#Cc2cc3ncnc(Nc4ccc5c(cnn5Cc5ccccc5)c4)c3s2)C1)N1CCOCC1 [GSK200398A] | 90%
Cl.c1ccc(Cc2nc3ccc(Nc4ncnc5ccccc45)cc3[nH]2)cc1 [GR269666A] | 97%
COc1ccc2c(-c3ccnc(Nc4cccc(OC(F)(F)F)c4)n3)cnn2n1 [GW810372X] | 90%
COc1cccc(-c2c[nH]c3c(N/N=C/c4ccncc4)ncnc23)c1 [GW814408X] | 84%
CCn1c(-c2nonc2N)nc2c(C#CC(C)(C)O)nc(OCCNC)cc21.Cl [GSK949675] | 100%

SMILES | Percent Control
NS(=O)(=O)c1ccc(Nc2ncc(-c3ccccc3)o2)cc1 [GW572399X] | 100%
COc1ccc(COc2ccc(Cc3cnc(N)nc3N)cc2OC)cc1 [GW632580X] | 100%
CC(C)COC(=O)c1ccc2c(c1)/C(=C/Nc1ccc(S(N)(=O)=O)cc1)C(=O)N2 [GW416981X] | 24%
Cl.O=C(Nc1ccc(Oc2ccc3[nH]c(NC(=O)c4ccccc4)nc3c2)cc1)Nc1cc(C(F)(F)F)ccc1F [GW709042A] | 29%
COc1cccc(-n2ncc3c(N/N=C/c4ccncc4)ncnc32)c1 [GW784752X] | 100%
NS(=O)(=O)c1ccc(N/N=C2\C(=O)Nc3ccc(Cl)cc32)cc1 [GW280670X] | 95%
O=C(Nc1n[nH]c2nc(-c3ccc(O)cc3)c(Br)cc12)C1CC1 [SB-725317] | 96%
CC1=C(C(=O)Nc2ccc3[nH]ncc3c2)C(c2ccc3ccccc3c2)CC(=O)N1 (stereo not shown) [GSK270822A] | 95%
Cc1cc(O)cc(C)c1/C=C/c1cncc(C(N)=O)c1 [GW435821X] | 94%
NS(=O)(=O)c1ccc(N/N=C2\C(=O)Nc3ccc(C(=O)NCc4ccncc4)cc32)cc1 [GW300657X] | 87%
C/C(Nc1ccc(S(N)(=O)=O)cc1)=C1/C(=O)Nc2ccccc21 [GW335962X] | 92%
CC1=C(C(=O)Nc2ccc3[nH]ncc3c2)C(c2ccc(Cl)c(Cl)c2)CC(=O)N1 (stereo not shown) [GSK299115A] | 82%
CCS(=O)(=O)c1ccc(OC)c(Nc2ncc(-c3cccc(F)c3)o2)c1 [GW621970X] | 95%
COc1ccccc1-c1cc(/C=C2\C(=O)Nc3ncc(Br)cc32)cc(Br)c1O [GW442130X] | 100%
NS(=O)(=O)c1ccc(N/N=C2\C(=O)Nc3ccc(C(=O)NCCc4c[nH]cn4)cc32)cc1 [GW300660X] | 67%
O=C1Nc2ccc(C(=O)c3ccco3)cc2C1=Cc1cc(Cl)c(O)c(Cl)c1 [GW406108X] | 86%
COc1cc(C)c(N(C)C(=O)CN(C)C)cc1Nc1nc(Nc2cccc(F)c2C(N)=O)c2cc[nH]c2n1 [GSK2219385] | 91%
NS(=O)(=O)c1ccc(N/N=C2\C(=O)Nc3ccc(-c4cnco4)cc32)cc1 [GW276655] | 100%
COc1ccc2[nH]c3c4[nH]c5ccc(OC)cc5c4c4c(c3c2c1)C(=O)NC4=O [GW296115X] | 33%
COc1cc2ncnc(Nc3ccc4c(cnn4Cc4ccccc4)c3)c2cc1OC.Cl [GW282449A] | 98%
